PubChem BioAssay AID1159580 (chemical genetic matrix, 2015)
Screen size: about 5,500 compounds; about 2,000 (36%) were called active. About 18% were inconclusive and are not listed. Cut-off read from the data, not from the text of the source: active = normalized growth mostly below about 0.91 (no sharp cut-off); inconclusive = no clear call, values can overlap the other calls; inactive = mostly above about 0.92. The list shows a part of the results.

Experiment: chemical genetic growth profiling, strain panel (AID 1159580);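 note: tested at 20 µM; growth read once vehicle control cultures reached saturation at 30 °C; 1 = growth at the plate median or of vehicle wells; lower values mean less growth of the strain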
Conditions: S. cerevisiae deletion strains, growth OD

Measured: normalized growth

O=c1cc(-c2ccc(O)c(O)c2)oc2cc(O)cc(O)c12
inactive: locus YAL040C, strain CLN3, hits give low values 1.02 | locus YCL061C, strain MRC1 (second series), hits give low values 0.989 | locus YDR150W, strain NUM1, hits give low values 0.964 | locus YDR363W, strain ESC2, hits give low values 1.02 | locus YER002W, strain NOP16, hits give low values 1.01 | locus YGR078C, strain PAC10, hits give low values 0.989 | locus YJR075W, strain HOC1, hits give low values 0.984 | locus YMR263W, strain SAP30, hits give low values 1 | locus YNL175C, strain NOP13, hits give low values 1.01 | locus YNL197C, strain WHI3, hits give low values 1.02 | locus YNL224C, strain SQS1, hits give low values 1.03 | locus YOR083W, strain WHI5 (second series), hits give low values 0.966 | locus YPL241C, strain CIN2, hits give low values 0.997
